Our source for the growth values is PubChem BioAssay (NCI).

Compounds without any hit were thinned out: in the full panel of roughly 83,000, 20% have a hit.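 For each line, cells grew in 96-well plates with the test compound present at a single concentration for 48 hours.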 A number with no mark means an inactive call. The source made the active and inactive calls. How the source made its calls: active means growth percent below 10; inactive means the rest.

Common to all, as to test: NCI-60 one-dose screen, 48 h (100 = growth as untreated, 0 = no growth, -100 = all killed)
The test system of one experiment is SR leukemia. The note with it: 10 µM unless noted.
The subject of the next experiment is RPMI-8226 leukemia. The note with it: 10 µM unless noted.
The test system of the next experiment is OVCAR-8 ovarian. To be noted: 10 µM unless noted.
A further experiment relates to OVCAR-5 ovarian. The note with it: 10 µM unless noted.
In the next experiment the test system is OVCAR-4 ovarian. To be noted: 10 µM unless noted.
The subject of a further experiment is SK-OV-3 ovarian. The note with it: 10 µM unless noted.
The test system of another experiment is OVCAR-3 ovarian. To be noted: 10 µM unless noted.
For the next experiment, the system named is HS 578T breast. The note with it: 10 µM.
The next experiment concerns NCI/ADR-RES ovarian. To be noted: 10 µM unless noted.
The next experiment has as its system T-47D breast. The note with it: 10 µM unless noted.
The next experiment concerns BT-549 breast. To be noted: 10 µM unless noted.
The test system of another experiment is MDA-MB-435 melanoma. To be noted: 10 µM unless noted.
The test system of the next experiment is SW-620 colon. The note with it: 10 µM unless noted.
The subject of a further experiment is MCF7 breast. To be noted: 10 µM unless noted.
A further experiment has as its system HCT-116 colon. The note with it: 10 µM unless noted.
The test system of another experiment is HCC-2998 colon. The note with it: 10 µM.
The subject of another experiment is KM12 colon. The note with it: 10 µM unless noted.
A further experiment concerns IGROV1 ovarian. The note with it: 10 µM unless noted.

For `O=C(Cn1ccc2ccccc21)Nc1ccc(-c2nc3ccccc3s2)cc1`, the growth in the experiment on SR leukemia is 95.5%; in the experiment with RPMI-8226 leukemia, 100%; in the experiment with OVCAR-8 ovarian, 105%; in the experiment with OVCAR-5 ovarian it was 104%; in the experiment with OVCAR-4 ovarian, 103%; with SK-OV-3 ovarian it was 102%. The growth in the experiment with OVCAR-3 ovarian was 102%; in the experiment on HS 578T breast, 97.7%; in the experiment with NCI/ADR-RES ovarian it was 100%; with T-47D breast, 90.6%; with BT-549 breast it was 105%; with MDA-MB-435 melanoma, 104%. Moreover, the growth with SW-620 colon was 106%; in the experiment with MCF7 breast, 38.2%; in the experiment with HCT-116 colon, 102%; with HCC-2998 colon, 103%; in the experiment on KM12 colon, 106%.
`C=CC[n+]1c(/C=C2\Sc3ccccc3N2C)sc(-c2ccccc2)c1-c1ccccc1`: the growth with SR leukemia is 1.88% (active); in the experiment on RPMI-8226 leukemia, 0.0474% (active); with OVCAR-8 ovarian, 15.1%; with OVCAR-5 ovarian, 21.9%; in the experiment on OVCAR-4 ovarian it was 23.8%; with SK-OV-3 ovarian, -15% (active). In addition, the growth was 15.1% in the experiment on OVCAR-3 ovarian; 56.9% with HS 578T breast; 85% in the experiment on NCI/ADR-RES ovarian; 5.7% (active) in the experiment on T-47D breast; 11.9% with BT-549 breast; 5.39% (active) with MDA-MB-435 melanoma. Further, the growth is 22.1% in the experiment on SW-620 colon; 6.39% (active) with MCF7 breast; 12% in the experiment on HCT-116 colon; 29.4% in the experiment with HCC-2998 colon; 14% in the experiment with KM12 colon.
As for `CCN1CCN(c2cc(C)nc(N(CCCNc3ccnc4cc(Cl)ccc34)Cc3cccs3)n2)CC1`, the growth in the experiment with SR leukemia was -34% (active); in the experiment on RPMI-8226 leukemia, -33.6% (active); in the experiment on OVCAR-8 ovarian it was 15.7%; in the experiment on OVCAR-5 ovarian, 69.8%; with OVCAR-4 ovarian, 30.4%; in the experiment on SK-OV-3 ovarian it was 65.5%. For the same compound, the growth was -2.11% (active) in the experiment with OVCAR-3 ovarian; -22.4% (active) with HS 578T breast; 28.5% with NCI/ADR-RES ovarian; -18.7% (active) in the experiment on T-47D breast; -20.6% (active) in the experiment on BT-549 breast; -79.8% (active) in the experiment on MDA-MB-435 melanoma. Moreover, the growth was -8.17% (active) in the experiment with SW-620 colon; 12.3% in the experiment with MCF7 breast; 10.8% in the experiment on HCT-116 colon; -27.2% (active) in the experiment with HCC-2998 colon; 35.4% in the experiment on KM12 colon.
Consider `Cn1ncc(Cl)c1-c1cc(C(=O)N[C@H](CN)Cc2ccc(F)c(F)c2)oc1Cl`, for which the growth in the experiment with SR leukemia is -10.6% (active); with RPMI-8226 leukemia it was -5.77% (active); in the experiment with OVCAR-8 ovarian it was -38.4% (active); in the experiment with OVCAR-5 ovarian, 5.81% (active); in the experiment on OVCAR-4 ovarian it was 24.8%; with SK-OV-3 ovarian it was -41.6% (active). Besides, the growth in the experiment with OVCAR-3 ovarian is 18.2%; in the experiment on NCI/ADR-RES ovarian, 8.92% (active); in the experiment on T-47D breast, -50.7% (active); with BT-549 breast it was -66.4% (active); in the experiment on MDA-MB-435 melanoma, -59.8% (active); in the experiment on SW-620 colon, 27.9%. Besides, the growth with MCF7 breast is -28.5% (active); in the experiment with HCT-116 colon it was -28.3% (active); with HCC-2998 colon, -89.9% (active); in the experiment on KM12 colon it was -39.2% (active).
As to `COCCOc1cnc2ccn([C@H](C)c3nnc4c(F)cc(-c5cnn(C)c5)cn34)c(=O)c2c1`, the growth in the experiment with SR leukemia is 84%; in the experiment on RPMI-8226 leukemia, 78.8%; in the experiment with OVCAR-8 ovarian, 86.9%; with OVCAR-5 ovarian it was 31.5%; in the experiment with OVCAR-4 ovarian it was 88.4%; in the experiment with SK-OV-3 ovarian, 82.4%. Also, the growth in the experiment on IGROV1 ovarian was 66.3%; in the experiment on OVCAR-3 ovarian it was 102%; in the experiment with NCI/ADR-RES ovarian, 91.3%; in the experiment on T-47D breast, 94.6%; in the experiment on MDA-MB-435 melanoma, 60%; with SW-620 colon it was 35.5%. For the same compound, the values for the growth in the experiment on MCF7 breast, in the experiment on HCT-116 colon and in the experiment on KM12 colon were 103%, 99.9% and 28.3%, respectively.
`CC1(O)CCC2CC3OC3(C)CCC3OC3(C)C(O)CC1C2(C)C` (centres undefined): the growth in the experiment with SR leukemia is 104%; in the experiment with RPMI-8226 leukemia, 84.4%; in the experiment with OVCAR-8 ovarian it was 87.3%; in the experiment on OVCAR-5 ovarian, 120%; with OVCAR-4 ovarian, 91.1%; in the experiment with SK-OV-3 ovarian, 109%. For the same compound, the growth is 70% in the experiment with IGROV1 ovarian; 118% in the experiment on OVCAR-3 ovarian; 112% in the experiment with NCI/ADR-RES ovarian; 116% in the experiment with T-47D breast; 113% in the experiment on MDA-MB-435 melanoma; 99.2% with SW-620 colon. Also, the growth with MCF7 breast was 105%; with HCT-116 colon, 121%; in the experiment with KM12 colon it was 112%.
In the case of `N#Cc1c(NC(=O)c2ccco2)[n+]([O-])c2cc(F)c(F)cc2[n+]1[O-]`, the growth was 8.42% (active) in the experiment with SR leukemia; 17.8% in the experiment on RPMI-8226 leukemia; 38.9% with OVCAR-8 ovarian; 119% in the experiment on OVCAR-5 ovarian; 89.7% in the experiment with OVCAR-4 ovarian; 99.4% with SK-OV-3 ovarian. Also, the growth with IGROV1 ovarian is 29.6%; in the experiment on OVCAR-3 ovarian it was 102%; in the experiment with NCI/ADR-RES ovarian, 112%; in the experiment on T-47D breast it was 71.8%; in the experiment with MDA-MB-435 melanoma it was 98%; in the experiment on SW-620 colon, 87.5%. The growth was 67.5% in the experiment on MCF7 breast, 101% with HCT-116 colon and 85% in the experiment with KM12 colon.
Take `CCN1CCN(c2cc(C)nc(N(CCCNc3ccnc4cc(Cl)ccc34)Cc3ccc4c(c3)OCO4)n2)CC1`: the growth in the experiment with SR leukemia was -40.3% (active); with RPMI-8226 leukemia it was -49.6% (active); in the experiment on OVCAR-8 ovarian, 9.03% (active); in the experiment on OVCAR-5 ovarian, 50.2%; with OVCAR-4 ovarian, 27.7%; with SK-OV-3 ovarian, 72.1%. Besides, the growth was -26.9% (active) with OVCAR-3 ovarian; -27.1% (active) in the experiment with HS 578T breast; 14.2% with NCI/ADR-RES ovarian; -51.8% (active) in the experiment on T-47D breast; -42.6% (active) in the experiment on BT-549 breast; -73.7% (active) in the experiment on MDA-MB-435 melanoma. The growth is -3.47% (active) with SW-620 colon; 4.2% (active) in the experiment with MCF7 breast; 2.67% (active) with HCT-116 colon; -42.3% (active) in the experiment with HCC-2998 colon; 29.8% with KM12 colon.
